Measured values taken from the supplement of paper PMC6522484.
Where “and” joins values, the source holds several entries; their conditions need not be identical. Identical values can stand only once. ± gives the standard deviation of the averaged measurements.

How the values were obtained:
[1] = system: DLD1; test: cell viability (CellTiter-Glo) relative to plate median (fraction of plate median); higher = more viable cells; details: 5 µM; treatment time 24 h; reporter: 7TFP
Method in brief: (§1)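 Two independent replicates were averaged for each reported value. Library compounds were applied at a final 5 µM for 24 h to colorectal cancer cell lines stably expressing lentiviral TCF/Wnt firefly luciferase reporters. Firefly luciferase or CellTiterGlo luminescence from each well was normalised to the plate median.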

[2] = system: HCT116; test: as above; details: 5 µM; treatment time 24 h; reporter: TCF4/Wnt
Method in brief: as §1

[3] = system: SW480; test: as above; details: 5 µM; treatment time 24 h; reporter: 7TFP
Method in brief: as §1

[4] = system: DLD1; test: TCF/Wnt firefly luciferase reporter signal relative to plate median (fraction of plate median); higher = higher Wnt reporter signal; details: 5 µM; treatment time 24 h; reporter: 7TFP
Method in brief: as §1

[5] = system: SW480; test: as above; details: 5 µM; treatment time 24 h; reporter: 7TFP
Method in brief: as §1

| Structure (SMILES) | cell viability [1] | cell viability [2] | cell viability [3] | TCF/Wnt firefly luciferase reporter signal [4] | TCF/Wnt firefly luciferase reporter signal [5] |
| --- | --- | --- | --- | --- | --- |
| Cc1ccc(-c2cc(C(F)(F)F)nn2-c2ccc(S(N)(=O)=O)cc2)cc1 | 0.972 ± 0.097 | 1.02 ± 0.087 | 0.987 ± 0.047 | 0.919 ± 0.013 | 0.947 ± 0.04 |
| C=C(C)[C@@H]1CC=C(C(=O)O)CC1 | 1.055 ± 0.0071 | 1.04 ± 0.11 | 0.995 ± 0.035 | 1.11 ± 0.17 | 1.055 ± 0.0071 |
| Cn1c(=O)[nH]c2[nH]cnc2c1=O | 1.02 ± 0.042 | 1.04 ± 0.14 | 1.04 ± 0.072 | 0.964 ± 0.011 | 0.992 ± 0.025 |
| COc1cc(C(N)=O)ccc1O [4-Hydroxy-3-methoxy-benzoic acid amide, Vanillic acid amide] | 0.953 ± 0.032 | 1.125 ± 0.0071 | 1.06 ± 0.014 | 1.06 ± 0.086 | 0.942 ± 0.064 |
| O=C(O)/C=C/c1ccccc1 | 1.09 ± 0.17 | 1.08 ± 0.092 | 1.09 ± 0.035 | 0.928 ± 0.086 | 1.05 ± 0.035 |
| C#CCCCCCCCCCCCc1ccco1 | 0.997 ± 0.033 | 1.03 ± 0.014 | 1.075 ± 0.0071 | 1.145 ± 0.0071 | 0.953 ± 0.096 |
| O=c1cc(-c2ccc(O)c(O)c2)oc2cc(O[C@@H]3O[C@H](CO)[C@@H](O)[C@H](O)[C@H]3O)cc(O)c12 [Luteolin-7-O-glucoside (102)] | 0.908 ± 0.058 | 0.957 ± 0.041 | 0.95 ± 0.0028 | 0.861 ± 0.052 | 1.03 ± 0.072 |
| COc1ccc2c3c1O[C@H]1C[C@@H](O)C=C[C@@]31CCN(C)C2 | 1.04 ± 0.05 | 1 ± 0.081 | 1.03 ± 0.045 | 0.9965 ± 0.0021 | 1.05 |
| CCOC(=O)C(C)(C)Oc1ccc(Cl)cc1 | 1.01 ± 0.021 | 0.981 ± 0.0071 | 0.971 ± 0.055 | 1.24 ± 0.021 | 1.04 ± 0.035 |
| CC(C)c1cccc(=O)c(O)c1 | 1.11 ± 0.13 | 1.07 ± 0.042 | 1.1 ± 0.021 | 1.03 ± 0.073 | 0.985 ± 0.064 |
| CC(=O)N[C@@H](CC(=O)N[C@@H](CCC(=O)O)C(=O)O)C(=O)O | 1.01 ± 0.014 | 1.055 ± 0.0071 | 0.925 ± 0.011 | 0.958 ± 0.088 | 0.988 ± 0.032 |
| O=c1cc(-c2ccccc2)oc2c(O)c(O)ccc12 | 1.11 ± 0.11 | 0.969 ± 0.039 | 0.98 ± 0.015 | 1.13 ± 0.071 | 1.11 ± 0.057 |
| O=C(O)c1ccccc1Nc1cccc(C(F)(F)F)c1 | 0.967 ± 0.0099 | 0.934 ± 0.042 | 0.95 ± 0.011 | 0.96 ± 0.057 | 1.07 ± 0.064 |
| Cc1cn([C@H]2C[C@H](N=[N+]=[N-])[C@@H](CO)O2)c(=O)[nH]c1=O | 0.976 ± 0.012 | 0.958 ± 0.018 | 1 ± 0.022 | 0.874 ± 0.02 | 0.928 ± 0.011 |
| COC1=CC(=O)C(O)=C/C1=C\C=C\c1ccccc1 | 1 ± 0.013 | 1.06 ± 0.12 | 1 ± 0.057 | 1.1 ± 0.064 | 0.905 ± 0.1 |
| COc1ccc(-c2oc3cc(OC)c(OC)c(OC)c3c(=O)c2OC)cc1OC | 0.952 ± 0.028 | 1.1 ± 0.014 | 1.06 ± 0.092 | 0.986 ± 0.049 | 1.06 ± 0.17 |
| O=C(O)C1=CCCNC1 | 1.01 ± 0.061 | 1.01 ± 0.037 | 1 ± 0.013 | 1.13 ± 0.028 | 1.04 ± 0.16 |
| CN(C)CC[C@@H](c1ccc(Cl)cc1)c1ccccn1 | 1.01 and 0.901 | 0.96 and 1.04 | 0.968 and 1.01 | 0.862 and 1.08 | 0.778 and 1.05 |
| COC(=O)C1=C(C)NC(C)=C(C(=O)OCC(C)C)C1c1ccccc1[N+](=O)[O-] (stereo not given) | 0.869 ± 0.11 | 1 ± 0.041 | 0.905 ± 0.071 | 0.961 ± 0.24 | 0.923 ± 0.037 |
| CN(C)CCC(c1ccc(Br)cc1)c1ccccn1 (stereo not given) | 0.931 ± 0.15 | 1.055 ± 0.0071 | 0.922 ± 0.061 | 1.11 ± 0.11 | 1.055 ± 0.0071 |
| Cc1c(N(C)CS(=O)(=O)O)c(=O)n(-c2ccccc2)n1C | 1.04 ± 0.014 | 0.968 ± 0.035 | 1.06 ± 0.085 | 0.969 ± 0.059 | 1.04 ± 0.059 |
| Cc1c(NC(=O)c2cccnc2)c(=O)n(-c2ccccc2)n1C | 1.01 | 1.1 ± 0.042 | 0.981 ± 0.015 | 1.06 ± 0.17 | 1 ± 0.037 |
| O=C1[C@@H]2CCCN2C(=O)[C@@H]2CCCN12 [Cyclo(Prolylprolyl)] | 0.978 ± 0.0071 | 1.03 ± 0.065 | 0.9595 ± 0.0078 | 0.811 ± 0.15 | 1.01 ± 0.05 |
| C/C=C/C=C/c1cc2cc3c(c(O)c2c(=O)[nH]1)C1(CC3)C(O)=c2c(=O)c3c(=O)cc(OC)c(=O)c=3c(=O)c2=C1O (stereo not given) [Fredericamycin] | 1.03 ± 0.042 | 0.934 ± 0.022 | 1.04 ± 0.076 | 1.06 ± 0.21 | 0.981 ± 0.084 |
| CC(C)Oc1ccc2c(=O)c(-c3ccccc3)coc2c1 | 0.972 ± 0.013 | 1.05 ± 0.083 | 1.01 ± 0.021 | 1.24 ± 0.21 | 0.949 ± 0.34 |
| Oc1ccc2c(c1)OC[C@]1(O)Cc3cc(O)c(O)cc3[C@H]21 | 1.01 ± 0.044 | 0.929 ± 0.085 | 0.936 ± 0.0014 | 1.15 ± 0.11 | 0.909 ± 0.024 |
| COC(=O)C1=C(C)NC(C)=C(C(=O)OC)C1c1ccccc1[N+](=O)[O-] | 1.05 ± 0.14 | 0.995 ± 0.11 | 1.06 ± 0.028 | 1.04 ± 0.11 | 1.06 ± 0.078 |
| COc1ccc2c(c1)OC1(O)COc3cc(OC)c(OC)cc3C1=C2 (stereo not given) | 1.01 ± 0.035 | 1.05 ± 0.05 | 1.08 ± 0.035 | 0.985 ± 0.13 | 0.895 ± 0.075 |
| O=C(CCc1ccc(O)cc1)c1c(O)cc(O)cc1O | 0.974 ± 0.093 | 0.88 ± 0.047 | 0.933 ± 0.0042 | 0.75 ± 0.047 | 0.858 ± 0.037 |
